Records with an inconclusive call do not appear. A number with no mark means an inactive call. Calls come from the whole dose curve; as a rule, active = well fitted inhibition curve with a large enough effect; inconclusive = small, poorly fitted or top-dose-only effect; inactive = no such curve, though single readings can be large or run the other way.
These molecules were tested against Rap guanine nucleotide exchange factor 3 (Homo sapiens) (UniProt O95398) (assay: Counterscreen qHTS for antagonist of cAMP-regulated guanine nucleotide exchange factor 3 (EPAC1) (AID 1645888;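 note: fluorescence loss as bound BODIPY-GDP is released from Rap1B; % of control where 0% means no effect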)). Conditions: Rap1B-BODIPY-GDP nucleotide exchange, fluorescence; series mostly up to 154 µM; activity change, negative = inhibition: at the top concentration.
Sequence of Rap guanine nucleotide exchange factor 3 (Homo sapiens) (O95398 whole entry, looked up): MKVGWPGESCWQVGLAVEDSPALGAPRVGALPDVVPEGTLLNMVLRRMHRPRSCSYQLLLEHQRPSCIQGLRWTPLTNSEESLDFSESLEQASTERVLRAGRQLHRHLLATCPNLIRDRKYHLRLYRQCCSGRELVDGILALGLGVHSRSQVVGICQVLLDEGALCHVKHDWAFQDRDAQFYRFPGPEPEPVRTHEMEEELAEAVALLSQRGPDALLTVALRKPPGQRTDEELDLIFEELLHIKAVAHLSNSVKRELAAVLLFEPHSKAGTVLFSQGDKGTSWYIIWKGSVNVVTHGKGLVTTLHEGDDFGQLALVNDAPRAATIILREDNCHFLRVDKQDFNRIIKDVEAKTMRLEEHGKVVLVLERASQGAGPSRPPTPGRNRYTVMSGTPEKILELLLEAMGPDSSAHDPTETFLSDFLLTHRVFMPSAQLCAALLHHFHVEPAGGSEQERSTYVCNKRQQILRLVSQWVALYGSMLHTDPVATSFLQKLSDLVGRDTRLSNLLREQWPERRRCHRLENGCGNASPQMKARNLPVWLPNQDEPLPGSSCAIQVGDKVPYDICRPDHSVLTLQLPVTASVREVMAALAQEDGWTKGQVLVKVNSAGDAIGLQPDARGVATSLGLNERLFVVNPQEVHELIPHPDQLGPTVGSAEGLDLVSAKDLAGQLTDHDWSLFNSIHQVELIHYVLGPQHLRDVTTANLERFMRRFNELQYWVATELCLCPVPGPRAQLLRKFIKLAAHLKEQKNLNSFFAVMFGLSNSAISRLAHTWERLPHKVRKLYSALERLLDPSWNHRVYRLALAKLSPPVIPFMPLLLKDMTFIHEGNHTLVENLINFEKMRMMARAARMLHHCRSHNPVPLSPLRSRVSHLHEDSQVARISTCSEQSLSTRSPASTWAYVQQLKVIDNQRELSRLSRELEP
Outline: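 Rap1B-BODIPY-GDP 250 nM + GDP 50 uM; cpds 7-pt, final 9.74 nM–152 uM (activator mode) or from 7.32 nM upwards (inhibitor mode); RT; FI 480/540 nm at 5 and 30 min, then ± cAMP, reread.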

Point of comparison: CCn1c(=O)c(C(=O)Nc2ccccc2S(N)(=O)=O)c(O)c2ccccc21, “activity change, negative = inhibition” value 1.54%. Against it:
- CCc1nc2c(OCc3ccc(C(=O)OC)cc3)cccn2c1N(C)C(=O)c1ccc(C)cc1 — higher, 13.1%
- N#CCC(=O)N/N=C/c1coc2ccccc2c1=O — higher, 14.9%
- Cc1ccc(C)c(OC(C)C(=O)Nc2ccc(S(=O)(=O)Nc3nccs3)cc2)c1 (stereo not given) — higher, 4.14%
- CCc1nc2c(OCc3ccc(C(F)(F)F)cc3)cccn2c1N(C)C(=O)c1ccc(C)cc1 — lower, -30.1%
- O=C(Nc1ccccc1C(=O)O)c1cccc(NC(=O)c2ccc(Br)o2)c1 — lower, -5.74%
- CCOc1ccccc1Oc1ncnc2c1oc1ccccc12 — higher, 18.5%
- COCCNc1nc2cc(-c3ccsc3)sc2c(=O)n1C — lower, -10.6%
- Cc1ccc(C)c(Cn2c(CN(C)Cc3ccccc3)nc3c2c(=O)n(C)c(=O)n3C)c1 — higher, 17.6%
- CN(C)c1ccc(-c2[nH][nH]c(=O)c2NC(=O)c2ccccn2)cc1 — lower, -1.73%
- Cc1ccc(Nc2c(-c3ccccn3)nc3cccc(C)n23)cc1 — higher, 7.84%
- CC(c1ccccc1)n1cc2c(c1-c1ccccc1Br)c(=O)n(C)c(=O)n2C (stereo not given) — higher, 7.7%
- O=C(O)c1ccc(N2C(=O)CC(SC(=NCc3ccc4c(c3)OCO4)Nc3ccc(F)cc3)C2=O)cc1 (stereo not given) — higher, 6.67%
- O=C(COc1ccccc1-c1ccccc1)NCc1ccco1 — lower, -3.78%
- CCOC(=O)Cc1cc(=O)n2[nH]c(-c3ccccc3)c(-c3ccccc3)c2n1 — higher, 23.3%
- O=C1Cc2ccccc2C(=O)N1CCc1ccccc1 — higher, 10.6%
- Cc1cccc(Nc2nnc(SC/C(O)=C(\C#N)c3nc4ccccc4[nH]3)s2)c1 — lower, -0.416%
- O=C(N/N=C/c1ccc(Sc2ccccn2)o1)c1cc2ccccc2cc1O — lower, -17.8%
- CCn1c(SCC(=O)N/N=C/C=C/c2ccco2)nnc1-c1ccccc1 — higher, 17%
- CCOC(=O)C1=CN(Cc2cccc(F)c2)S(=O)(=O)NC1c1ccc(Br)cc1F (stereo not given) — lower, -12.1%
- Cc1ccc(CNc2nc(NCc3ccccc3)nc3ccsc23)c(C)c1 — lower, -6.55%
- O=C(Nc1cccc(F)c1)c1ccc(-c2cccnc2)c2ccoc12 — higher, 19.4%
- CC1=C(C(=O)Nc2ccccc2)C(c2ccc[nH]2)n2ncnc2N1 (stereo not given) — higher, 14.7%
- Cc1ccc(O)c(-c2n[nH]c3c2C(c2ccccc2F)N(Cc2ccco2)C3=O)c1 (stereo not given) — lower, -18.6%

Point of comparison: CCOc1ccc(N2C(=O)C3Sc4[nH]c(=O)sc4C(/C=C/c4ccccc4)C3C2=O)cc1 (stereo not given), activity change, negative = inhibition 18.3% [at 30.8 µM]. Against it:
- CC(C)C(CCNC(=O)CC(Cc1ccccc1)c1ccco1)c1ccco1 (stereo not given) — higher, 24.9% [at 30.8 µM]
- CCCC(=O)OC1CC(C)N(C(=O)c2ccccc2)c2ccc(C)cc21 (stereo not given) — lower, -2.85% [at 30.8 µM]
- COCCCn1c(=O)/c(=C\c2ccccc2OC(C)C)s/c1=C(/C#N)C(=O)Nc1ccc(C(=O)O)cc1 — higher, 38.7% [at 30.8 µM]
- O=S(=O)(Nc1nc2ccc(Cl)cc2s1)c1cccs1 — lower, -17.1% [at 30.8 µM]
- CCOC(=O)c1cc2c(ccn2C)n1CC(=O)N1CCN(c2cccc(C(F)(F)F)c2)CC1 — lower, 12.9% [at 30.8 µM]
- O=S(=O)(Nc1cc(Sc2ncn[nH]2)c(O)c2ccccc12)c1ccccc1 — lower, 3.32% [at 30.8 µM]
- COC(=O)[C@]12CCCCC=C1N(CCC1=CCCCC1)C(=O)[C@H](CC(=O)NCc1cccc(C(F)(F)F)c1)C2 — lower, -9.47% [at 30.8 µM]
- Cc1occc1-c1nnc(SCC(=O)c2cc3ccccc3oc2=O)o1 — lower, -0.143% [at 30.8 µM]
- CC(C)Cc1ccc(CN2CCCC(NC(=O)c3cnc4ccccn4c3=O)C2)cc1 (stereo not given) — lower, 5.64% [at 30.8 µM]
- COc1ccc(Oc2cn[nH]c2-c2ccc(OC)cc2O)cc1 — lower, -4.7% [at 30.8 µM]
- O=C(CSc1ccc2ccccc2c1)Nc1ccc(S(=O)(=O)Nc2nccs2)cc1 — lower, -0.461% [at 30.8 µM]
- O=C(Nc1cccc(Cl)c1)Nc1ccccc1NS(=O)(=O)c1cccs1 — lower, -19.4% [at 30.8 µM]
- CCCC1=C(C(=O)OCC)C(c2ccco2)C(C#N)=C(N)O1 (stereo not given) — lower, -11% [at 30.8 µM]
- CCOc1ccccc1NC(=O)C1CCN(c2nc(-c3ccc(OC)cc3)no2)CC1 — lower, -14.4% [at 30.8 µM]
- COC(=O)c1ccc2nc(-c3ccc(F)cc3)c(Cc3ccc(C)cc3)n2c1 — lower, -2.87% [at 30.8 µM]

From PubChem BioAssay (NCATS)
